Measurements from PubChem BioAssay (Tox21).
Results filed as inconclusive are left out. A number with no mark means an inactive call. Active and inactive are the calls of the source. Calls follow the shape of the dose curve; as a rule, active = well fitted inhibition curve with a large enough effect in the repeat runs; inconclusive = weak or mixed curves; inactive = no such curve, though single readings can be large or run the other way.

target: Cytochrome P450 2C19 (Homo sapiens) (UniProt P33261); test: Cytochrome P450 Family 2 Subfamily C Member 19 (CYP2C19) small molecule antagonists: luciferase reporter qHTS assay (AID 1671197); conditions: P450-Glo CYP2C19 enzyme, luciferin luminescence, 1 h; series mostly up to 115 µM; activity change, negative = inhibition: at the top concentration; also: nearly all actives have a fitted effect of over 65% in size
Sequence (P33261 whole entry, looked up): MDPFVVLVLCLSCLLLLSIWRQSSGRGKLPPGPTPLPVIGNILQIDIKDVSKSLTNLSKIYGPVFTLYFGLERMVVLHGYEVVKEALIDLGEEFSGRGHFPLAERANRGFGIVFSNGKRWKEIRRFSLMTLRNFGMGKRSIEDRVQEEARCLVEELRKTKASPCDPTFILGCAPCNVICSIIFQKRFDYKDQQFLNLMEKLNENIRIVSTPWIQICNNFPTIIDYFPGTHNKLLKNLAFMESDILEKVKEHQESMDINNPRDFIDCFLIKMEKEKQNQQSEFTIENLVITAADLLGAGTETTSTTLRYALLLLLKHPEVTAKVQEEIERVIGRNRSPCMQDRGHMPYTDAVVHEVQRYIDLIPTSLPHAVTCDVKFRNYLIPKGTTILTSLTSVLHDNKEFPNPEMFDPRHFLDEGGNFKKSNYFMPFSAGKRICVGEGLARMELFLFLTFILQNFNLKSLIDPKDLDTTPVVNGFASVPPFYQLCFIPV
Method in brief: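 Compounds were tested on CYP2C19 activity via proluciferin conversion to luciferin. The 37C, 1 h reaction followed NADPH addition; detection reagent stopped it.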
% is scaled to controls: 0 for no effect and ±100 for the full control effect; potency is read from the fitted curve at half-maximal effect.

SMILES | activity change, negative = inhibition | Potency
Cc1cc(C)c(NC(=O)CN(CC(=O)O)CC(=O)O)c(C)c1Br | 4.21% [at 52.9 µM] | –
OCC(O)[C@@H](O)[C@H](O)[C@H](O)CO[C@H]1O[C@H](CO)[C@@H](O)[C@H](O)[C@H]1O (some centres undefined) | – | 19.9 µM (active)
NC(=O)Nc1nc2ccccc2[nH]1 | – | 39.6 µM (active)
CC(C=O)Cc1ccc(C(C)C)cc1 (centres undefined) | – | 50.2 µM (active)
C1=C\CC/C=C\CC/C=C\CC/1 | 8.1% | –
CCCCCCCCCCCCCCCCCC(=O)OCCCCCCCCCCCCCC(C)C | -7.33% | –
CC(=O)N[C@@H](CCC(N)=O)C(=O)O | -7.34% [at 52.9 µM] | –
Cc1ccc(Nc2ccc(O)c3c2C(=O)c2ccccc2C3=O)cc1 | -15.5% | –
c1ccc(CCCc2ccccn2)cc1 | – | 5.64 µM (active)
CC1=CCC2C(C1)C2(C)C (centres undefined) | – | 39.9 µM (active)
CC(C)COC(=O)C(C)C | – | 79.7 µM (active)
C=CCOc1nc(OCC=C)nc(OCC=C)n1 | – | 1.78 µM (active)
Cc1ccccc1Br | – | 79.1 µM (active)
C#CC(O)CCCCC (centres undefined) | – | 80.3 µM (active)
CC/C=C\CCCCO | 4.73% | –
CCCCCCOC(=O)c1ccccc1O | 8.86% | –
C1C2OC2C2C1C1CC2C2OC12 (centres undefined) | – | 40.1 µM (active)
N#CC1(O)CCCCC1 | – | 40.2 µM (active)
Cc1c(C)n(CCN(C)C)c2ccc(C(=O)OCCN(C)C)cc12 | -8.64% [at 52.9 µM] | –
C=CC(=O)N1CCOCC1 | – | 35.6 µM (active)
CC(C)(O)c1ccccc1 | – | 68.1 µM (active)
OC1OC[C@@H](O)[C@H](O)[C@H]1O (some centres undefined) | -3.67% | –
C=C(C)C(=O)OCCC(C)OC(=O)C(=C)C (centres undefined) | -4.95% | –
Cc1cc(C)cc(OCC2CNC(=O)O2)c1 (centres undefined) | 24.6% [at 52.9 µM] | –
